Bioassay records (PubChem BioAssay)
Pol kappa inh-1: qHTS for Inhibitors of Polymerase Kappa; DNA polymerase kappa (Homo sapiens), Q9UBT6; purified Pol kappa, fluorescent DNA synthesis assay, 10 min; Potency, µM (titrated, usually from 107 µM), for the others: at the top dose activity, negative = inhibition, most hits filed as inhibitors; 400,000 compounds, 0.53% hits; AID 588579, 2011; also: potency is read from the fitted curve at half-maximal effect; % is scaled to controls: 0 for no effect and ±100 for the full control effect
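Here, compound and 10 nM enzyme are combined for 15 min at room temperature; adding 50 nM substrate (final) starts DNA synthesis, tracked by fluorescence at 0 and 10 min against buffer-only wells.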
Pol iota inh: qHTS for Inhibitors of Polymerase Iota | Potency, µM (top dose mostly 115 µM), without a hit: at the top dose activity, negative = inhibition, actives largely listed as inhibitors | DNA polymerase iota (Homo sapiens), Q9UNA4 | 390,000 compounds, 1% hits | Pol iota fluorescent replication assay, 10 min; also: potency is read from the fitted curve at half-maximal effect
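Pol iota at 10 nM preincubated 15 min with compounds at room temperature; reaction started with fluorescent substrate, 50 nM final. Fluorescence read kinetically at 0 and 10 min; buffer-only wells as negative control.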
Pol eta inh-1: qHTS for Inhibitors of Polymerase Eta | Potency, µM (top dose mostly 114 µM), for inactives: top-dose activity change, negative = inhibition, most hits filed as inhibitors | AID 588591, 2011 | 390,000 compounds, 1.2% hits | recombinant Pol eta, fluorescent DNA replication assay; also: potency is read from the fitted curve at half-maximal effect; % is scaled to controls: 0 for no effect and ±100 for the full control effect
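Pol eta (10 nM) was preincubated with compounds for 15 min at room temperature, after which fluorescent replication substrate (50 nM final) was added to start the reaction. Fluorescence was read kinetically at 0 and 10 min.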
WRN inhibitor: qHTS for Inhibitors of WRN Helicase | Potency, µM (doses to about 114 µM), inactives show top-dose activity change, negative = inhibition, hits mostly inhibitors | WRN helicase unwinding, fluorescent forked duplex, kinetic | Bifunctional 3'-5' exonuclease/ATP-dependent helicase WRN (Homo sapiens), Q14191 | 360,000 compounds, 0.46% hits; also: potency is read from the fitted curve at half-maximal effect; % is scaled to controls: 0 for no effect and ±100 for the full control effect; nearly all actives have a fitted effect of over 55% in size
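WRN at 20 nM final preincubated with compound 15 min at room temperature; reaction started with 100 nM fluorophore/quencher forked duplex oligonucleotide and 2 mM ATP final. Unwinding followed kinetically by red fluorescence (ex 525, em 598 nm).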
FEN1 inhibitor: qHTS Assay for the Inhibitors of Human Flap endonuclease 1 (FEN1); P39748; Recombinant FEN1 flap cleavage, fluorescence, 15 min; Potency, µM (top dose mostly 114 µM), for inactives: top-dose activity change, negative = inhibition, hits mostly inhibitors; 390,000 compounds, 0.35% hits; AID 588795, 2011; also: potency is read from the fitted curve at half-maximal effect; % is scaled to controls: 0 for no effect and ±100 for the full control effect; nearly all actives have a fitted effect of over 65% in size
Target sequence (P39748 whole entry, looked up): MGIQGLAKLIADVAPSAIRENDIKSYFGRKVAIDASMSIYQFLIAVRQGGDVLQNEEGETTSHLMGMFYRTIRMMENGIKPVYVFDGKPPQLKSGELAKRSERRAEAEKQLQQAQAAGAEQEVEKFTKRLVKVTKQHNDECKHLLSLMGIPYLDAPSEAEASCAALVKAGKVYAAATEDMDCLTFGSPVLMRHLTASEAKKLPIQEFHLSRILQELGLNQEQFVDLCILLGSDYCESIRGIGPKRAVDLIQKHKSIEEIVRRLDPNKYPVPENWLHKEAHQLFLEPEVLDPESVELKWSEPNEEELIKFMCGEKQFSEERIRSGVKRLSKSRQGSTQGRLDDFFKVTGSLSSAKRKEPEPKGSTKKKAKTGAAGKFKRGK
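Quantitative HTS format: each compound was titrated, incubated with 10 nM nuclease for 15 min at room temperature, then challenged with flap substrate at 50 nM final. Signal change over 15 min gave concentration–effect curves.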
POLB inh: qHTS Assay for Inhibitors of DNA Polymerase Beta; P06746; Pol beta primer extension/strand displacement, fluorescence kinetic; Potency, µM (titrated, usually from 114 µM), for the others: top-dose activity change, negative = inhibition, actives largely listed as inhibitors; 340,000 compounds, 1.3% hits; also: potency is read from the fitted curve at half-maximal effect; % is scaled to controls: 0 for no effect and ±100 for the full control effect
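Homogeneous kinetic assay of primer extension and strand displacement by 10 nM Pol beta, preincubated 15 min at room temperature with compound before 50 nM substrate (final) was added. Read at 0 and 10 min; four-parameter Hill fit.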
GALK confirm: Confirmation Assay for Inhibitors of Human Galactokinase (GALK); shares compounds with Pol eta inh-1; purified GALK, Kinase-Glo ATP depletion luminescence; Potency, µM (series often up to 115 µM), inactives show at the highest dose activity, negative = inhibition, most hits filed as inhibitors; 150 compounds, 70% hits
Redox cycling: Confirmatory Assay for Inhibitors of Human Galactokinase (GALK): Phenol-HRP redox assay counterscreen; Potency, µM (doses to about 115 µM), for the others: at the highest dose activity change, negative = H2O2 signal, actives largely listed as inhibitors; 150 compounds, 40% hits; shares compounds with Pol eta inh-1; Phenol red-HRP H2O2 redox cycling, absorbance 600 nm; AID 2035, 2009
HEK293 tox: Secondary Assay for Inhibitors of Human Galactokinase (GALK): HEK-293 Cell Viability Assay; AID 2547, 2010; 170 compounds, 10% hits; HEK-293 viability, ATP luminescence (CellTiter-Glo), 24/48 h; Potency, µM (top dose mostly 46.1 µM), for inactives: top-dose activity change, negative = cytotoxicity, hits mostly inhibitors; shares compounds with Pol eta inh-1; also: potency is read from the fitted curve at half-maximal effect; % is scaled to controls: 0 for no effect and ±100 for the full control effect
Pol kappa inh-2: qHTS for Inhibitors of Polymerase Kappa: Confirmatory Assay for Cherry-picked Compounds; shares compounds with Pol eta inh-1; purified Pol-kappa, fluorescent strand-displacement substrate; Potency, µM, hits mostly inhibitors; 920 compounds, 76% hits; AID 720501, 2013; also: potency is read from the fitted curve at half-maximal effect
Pol eta inh-2: qHTS for Inhibitors of Polymerase Eta: Confirmatory Assay for Cherry-picked Compounds | Pol eta primer extension, TAMRA/BHQ fluorescence, 10 min | 2,600 compounds, 64% hits | shares compounds with Pol eta inh-1 | Potency, µM, actives largely listed as inhibitors; also: potency is read from the fitted curve at half-maximal effect
Starred values were filed as active, the others as inactive; u = inconclusive; x = no result shown; [ ] = another dose, or the depositor's remark. In the library only some 2.4% were active in any assay of this set; here they are far more common. Calls follow the shape of the dose curve; as a rule, active = well fitted curve in the direction sought with a large enough effect; inconclusive = small, poorly fitted or top-dose-only effect, or another doubt; inactive = no such curve, though single readings can be large; an effect the other way counts as inactive or inconclusive.

SMILES	Pol kappa inh-1	Pol iota inh	Pol eta inh-1	WRN inhibitor	FEN1 inhibitor	POLB inh	Pol eta inh-2	others
Cn1c(C(=O)Nc2cccc(Cl)c2)cc2c(=O)n(C)c3ccccc3c21	1%	40%	-15%	x	0%	12%	x
Cc1ccc(C)c(S(=O)(=O)/N=C2\C=C(NS(=O)(=O)c3ccccc3)C(=O)c3ccccc32)c1	-3%	u	u	-16%[11.6 µM]	u	-7%	u
O=C(Nc1cccnc1)c1ccc(NS(=O)(=O)c2cc([N+](=O)[O-])ccc2Cl)cc1	-52%	u	22µM*	-10%[11.6 µM]	-1%	u	76*
O=c1[nH]c(/C=C\c2ccc(O)c(Cl)c2)nc(O)c1[N+](=O)[O-]	-16%	u	-15%	-1%	0%	2%	x
c1ccc2c(c1)OCC(c1nnc3sc(-c4cnccn4)nn13)O2 (stereo unspecified)	-22%	u	89µM*	-18%[57.1 µM]	15%	4%	u
Cc1ccc(NC(=O)Cn2cc(S(=O)(=O)Cc3ccccc3)c3ccccc32)cc1C	-8%	36%	u	x	-5%	1%	x
COCCCn1c(SCC(=O)OC2CCCCC2)nnc1-c1ccco1	-7%	5%	-2%	5%	-7%	36%	x
COC1=CC(=Cc2c(N)n3nc(CC(=O)N4CCOCC4)sc3nc2=O)C=C(OC)C1=O	79µM*	22µM*	20µM*	u	-20%	u	u
CSC1=NSC2=NC(=O)/C(=C\c3ccc(OC(=O)c4ccco4)cc3)C(=N)N12	-31%	u	u	u	-3%	-29%	x
Cc1cccc(-c2ccc(C=Nc3c(C)n(C)n(-c4ccccc4)c3=O)o2)c1	-7%	-8%	-25%	-4%	8%	-8%	x
CCOC(=O)C(=O)Nc1nc(-c2ccc3c(c2)CCN3C(=O)C2CC2)c(C)s1	-3%	-11%	14µM*	1%	-3%	-6%	u
Cc1cc(C)n2c(SCC(O)=C(C#N)c3nc4ccccc4[nH]3)nnc2n1	u	11µM*	25µM*	u	u	x	u
Cc1cccc(NC(=O)CSc2cn(CC(=O)N3CCOCC3)c3ccccc23)c1	-9%	20%	-25%	x	-1%	1%	x
CCNc1nc(NCC)n2c(SCC(=O)Nc3ccccc3Cl)nnc2n1	-2%	-20%	-9%	-5%	0%	x	x
Cc1c(CCC(=O)NCCCCCC(=O)O)c(=O)oc2cc3occ(-c4ccccc4)c3cc12	u	45µM*	22µM*	u	u	u	54*	Pol kappa inh-2=u
COc1cc(C(=O)O)cc(OC)c1OCc1cc(C(=O)O)oc1C	-42%	u	3.2µM*	-13%	-11%	18µM*	48*	Pol kappa inh-2=42*
O=C(Nc1ccc(Cl)c(Cl)c1)c1ccc(Cl)c(Cl)c1	-18%	-26%	-22%	-1%	-17%	21%	x
c1ccc2cnccc2c1	-5%	22%	x	x	12%	x	x
CCOc1cccc(C2C=C(c3ccc4c(c3)OCO4)NC(c3cccc(Br)c3)N2)c1O (stereo unspecified)	-4%	-25%	x	x	-17%	x	x
Cc1ccc(C)c(CN2C(=O)CSc3ccc(C(=O)NCCN4CCOCC4)cc32)c1	-5%	106%	-5%	-5%	6%	-12%	x	GALK confirm=-10%;Redox cycling=-9%;HEK293 tox=1%
Cc1ccc(-c2nc3cc(C(C)C)ccc3o2)cc1NC(=O)c1cccs1	-6%	-1%	-23%	x	3%	4%	x
O=C(O)C/C(=C\c1ccc(N2CCOCC2)c([N+](=O)[O-])c1)c1nc2ccccc2s1	u	-23%	32µM*	u	-6%	u	x	Pol kappa inh-2=u
Cc1ccc(CN2C(=O)CC(c3ccc(Cl)cc3)c3c(C)nn(-c4nc(C)cc(C)n4)c32)cc1 (stereo unspecified)	-3%	13%	-7%	x	6%	-10%	x
O=C(Nc1cccc(C(=O)O)c1)/C(=C\c1ccco1)NC(=O)c1ccc(Br)o1	79µM*	u	18µM*	-5%[11.6 µM]	-25%	u	38*	Pol kappa inh-2=24*
Cc1c(N=C2C=C(Br)C(=O)C(Br)=C2)c(=O)n(-c2ccccc2)n1C	79µM*	4µM*	u	-1%[11.6 µM]	u	40µM*	60*
CCCCC/C=C\C[C@@H](O)/C=C/C=C\C/C=C\CCCC(=O)O	-10%[19.4 µM]	x	x	x	x	x	x
C#Cc1ccc([C@H]2C=C(C(=O)O)O[C@@H](OCc3ccc(CO)cc3)C2)cc1	u	u	35µM*	-23%[57.1 µM]	-7%	28µM*	x	Pol kappa inh-2=42*
Cc1ccc(C(=O)N/C(=C/c2ccco2)C(=O)Nc2cccc(C(=O)O)c2)cc1	u	u	22µM*	-24%	-32%	1%	u
COCc1cc(CN2CCCC2)c(O)c2ncccc12	-16%	63%	-8%	0%	u	-2%	x	GALK confirm=1%;Redox cycling=-3%;HEK293 tox=u
